Assay [1] has as its target T1, Serine/threonine-protein kinase TBK1 (Homo sapiens) (UniProt Q9UHD2).
T1 sequence (whole entry): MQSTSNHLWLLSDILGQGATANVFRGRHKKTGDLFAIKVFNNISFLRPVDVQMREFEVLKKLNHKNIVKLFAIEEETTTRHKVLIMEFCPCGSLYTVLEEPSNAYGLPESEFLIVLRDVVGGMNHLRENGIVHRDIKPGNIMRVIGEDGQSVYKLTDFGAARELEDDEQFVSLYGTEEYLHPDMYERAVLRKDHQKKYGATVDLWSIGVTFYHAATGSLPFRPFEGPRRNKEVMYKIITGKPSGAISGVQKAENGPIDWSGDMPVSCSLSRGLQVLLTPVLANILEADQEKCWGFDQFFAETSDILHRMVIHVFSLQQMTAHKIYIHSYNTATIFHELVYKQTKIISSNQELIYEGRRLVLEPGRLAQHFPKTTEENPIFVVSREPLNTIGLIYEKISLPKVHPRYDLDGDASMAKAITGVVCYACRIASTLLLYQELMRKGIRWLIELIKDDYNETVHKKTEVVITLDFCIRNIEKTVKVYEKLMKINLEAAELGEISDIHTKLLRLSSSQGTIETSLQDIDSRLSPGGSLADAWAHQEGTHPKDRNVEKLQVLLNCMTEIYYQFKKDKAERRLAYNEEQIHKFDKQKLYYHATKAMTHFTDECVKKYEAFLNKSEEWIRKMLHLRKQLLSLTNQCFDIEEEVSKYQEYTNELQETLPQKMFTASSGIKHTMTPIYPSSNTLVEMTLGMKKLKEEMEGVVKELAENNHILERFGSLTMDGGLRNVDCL
As to conditions: at 10 µM.

Assay [2] has as its target T2, TGF-beta receptor type-1 (Homo sapiens) (UniProt P36897).
T2 sequence (whole entry): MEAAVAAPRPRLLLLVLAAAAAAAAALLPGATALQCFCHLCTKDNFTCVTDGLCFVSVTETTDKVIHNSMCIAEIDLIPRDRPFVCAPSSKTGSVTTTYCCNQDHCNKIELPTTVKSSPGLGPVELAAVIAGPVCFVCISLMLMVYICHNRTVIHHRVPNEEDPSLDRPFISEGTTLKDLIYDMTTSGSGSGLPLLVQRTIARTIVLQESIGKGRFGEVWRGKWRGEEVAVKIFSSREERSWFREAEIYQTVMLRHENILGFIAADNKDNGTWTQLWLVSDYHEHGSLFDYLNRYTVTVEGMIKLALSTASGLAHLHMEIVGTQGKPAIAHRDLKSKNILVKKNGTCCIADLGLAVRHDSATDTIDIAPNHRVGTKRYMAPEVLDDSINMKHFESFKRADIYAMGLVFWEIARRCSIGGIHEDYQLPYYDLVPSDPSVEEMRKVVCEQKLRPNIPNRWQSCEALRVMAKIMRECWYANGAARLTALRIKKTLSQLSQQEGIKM
As to conditions: at 1 µM.

The target of assay [3] is T2, TGF-beta receptor type-1 (Homo sapiens). As to conditions: at 10 µM.
Assay [4] addresses Insulin-like growth factor 1 receptor (Homo sapiens) (UniProt P08069). As to conditions: at 1 µM.
The target is the same in assay [5]. As to conditions: at 10 µM.
Assay [6] deals with T3, Inhibitor of nuclear factor kappa-B kinase subunit alpha (Homo sapiens) (UniProt O15111).
T3 sequence (whole entry): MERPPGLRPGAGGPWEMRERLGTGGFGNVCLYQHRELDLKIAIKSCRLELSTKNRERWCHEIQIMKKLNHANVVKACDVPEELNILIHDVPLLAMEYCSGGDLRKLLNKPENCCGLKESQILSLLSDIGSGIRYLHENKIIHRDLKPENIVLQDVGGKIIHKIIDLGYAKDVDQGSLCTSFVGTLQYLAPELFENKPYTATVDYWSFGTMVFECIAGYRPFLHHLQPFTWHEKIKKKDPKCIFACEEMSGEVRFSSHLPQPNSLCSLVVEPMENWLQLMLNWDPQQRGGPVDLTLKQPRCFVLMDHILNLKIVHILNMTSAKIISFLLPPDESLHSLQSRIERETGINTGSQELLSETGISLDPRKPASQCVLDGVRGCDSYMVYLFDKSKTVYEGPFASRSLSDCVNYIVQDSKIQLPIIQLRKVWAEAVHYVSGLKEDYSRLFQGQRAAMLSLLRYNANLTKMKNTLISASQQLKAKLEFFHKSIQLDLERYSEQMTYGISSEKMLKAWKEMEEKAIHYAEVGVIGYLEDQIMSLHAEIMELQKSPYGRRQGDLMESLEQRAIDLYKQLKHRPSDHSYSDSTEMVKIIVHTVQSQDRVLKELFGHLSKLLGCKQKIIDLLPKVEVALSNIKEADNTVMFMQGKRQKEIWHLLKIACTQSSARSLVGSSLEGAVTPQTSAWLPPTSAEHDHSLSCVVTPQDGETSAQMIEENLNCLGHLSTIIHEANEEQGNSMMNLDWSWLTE
As to conditions: at 1 µM.

The target in assay [7] is T3, Inhibitor of nuclear factor kappa-B kinase subunit alpha (Homo sapiens). As to conditions: at 10 µM.
In assay [8] the target is T4, Inhibitor of nuclear factor kappa-B kinase subunit beta (Homo sapiens) (UniProt O14920).
T4 sequence (whole entry): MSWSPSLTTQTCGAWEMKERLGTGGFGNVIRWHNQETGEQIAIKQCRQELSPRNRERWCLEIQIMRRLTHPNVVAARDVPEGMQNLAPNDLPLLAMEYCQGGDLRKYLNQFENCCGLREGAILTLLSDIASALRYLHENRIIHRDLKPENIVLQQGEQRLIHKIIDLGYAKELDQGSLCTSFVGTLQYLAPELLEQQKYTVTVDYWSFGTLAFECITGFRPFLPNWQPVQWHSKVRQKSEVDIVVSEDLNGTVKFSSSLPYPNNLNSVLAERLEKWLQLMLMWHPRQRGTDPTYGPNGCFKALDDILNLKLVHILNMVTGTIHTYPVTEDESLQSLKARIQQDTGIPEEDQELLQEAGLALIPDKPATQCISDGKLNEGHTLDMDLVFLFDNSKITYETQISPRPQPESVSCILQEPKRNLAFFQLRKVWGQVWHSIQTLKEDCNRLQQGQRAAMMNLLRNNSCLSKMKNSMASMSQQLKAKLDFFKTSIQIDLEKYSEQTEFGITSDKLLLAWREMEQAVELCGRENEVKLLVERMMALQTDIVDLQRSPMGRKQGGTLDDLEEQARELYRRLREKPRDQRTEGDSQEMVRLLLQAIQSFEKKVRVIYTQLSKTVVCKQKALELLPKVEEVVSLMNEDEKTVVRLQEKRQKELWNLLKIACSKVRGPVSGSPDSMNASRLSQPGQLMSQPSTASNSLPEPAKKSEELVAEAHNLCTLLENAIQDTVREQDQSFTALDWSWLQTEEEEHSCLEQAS
As to conditions: at 1 µM.

Assay [9] addresses T4, Inhibitor of nuclear factor kappa-B kinase subunit beta (Homo sapiens). As to conditions: at 10 µM.
Assay [10] deals with Insulin receptor (Homo sapiens) (UniProt P06213). As to conditions: at 1 µM.
Insulin receptor (Homo sapiens), sequence (P06213 28-758 limits assumed): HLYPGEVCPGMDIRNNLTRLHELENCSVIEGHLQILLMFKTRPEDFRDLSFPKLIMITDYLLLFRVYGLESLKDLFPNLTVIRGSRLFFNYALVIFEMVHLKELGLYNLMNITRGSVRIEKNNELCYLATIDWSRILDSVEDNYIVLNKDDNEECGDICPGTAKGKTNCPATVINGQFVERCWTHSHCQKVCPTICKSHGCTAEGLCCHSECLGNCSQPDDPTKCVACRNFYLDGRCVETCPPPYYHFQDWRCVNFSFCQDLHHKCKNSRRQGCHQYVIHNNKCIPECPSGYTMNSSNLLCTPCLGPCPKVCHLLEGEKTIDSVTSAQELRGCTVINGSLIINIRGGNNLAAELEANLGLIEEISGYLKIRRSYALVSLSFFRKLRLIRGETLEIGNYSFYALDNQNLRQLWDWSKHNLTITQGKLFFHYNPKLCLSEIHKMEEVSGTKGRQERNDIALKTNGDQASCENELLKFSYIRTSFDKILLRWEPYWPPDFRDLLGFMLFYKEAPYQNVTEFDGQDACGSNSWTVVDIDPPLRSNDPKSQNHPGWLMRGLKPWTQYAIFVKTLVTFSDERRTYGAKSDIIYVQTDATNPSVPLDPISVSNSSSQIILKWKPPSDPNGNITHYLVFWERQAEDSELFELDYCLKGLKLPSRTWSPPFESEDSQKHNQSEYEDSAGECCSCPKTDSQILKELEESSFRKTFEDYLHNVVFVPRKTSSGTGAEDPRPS
Insulin receptor (Homo sapiens), sequence (P06213 763-1382 limits assumed): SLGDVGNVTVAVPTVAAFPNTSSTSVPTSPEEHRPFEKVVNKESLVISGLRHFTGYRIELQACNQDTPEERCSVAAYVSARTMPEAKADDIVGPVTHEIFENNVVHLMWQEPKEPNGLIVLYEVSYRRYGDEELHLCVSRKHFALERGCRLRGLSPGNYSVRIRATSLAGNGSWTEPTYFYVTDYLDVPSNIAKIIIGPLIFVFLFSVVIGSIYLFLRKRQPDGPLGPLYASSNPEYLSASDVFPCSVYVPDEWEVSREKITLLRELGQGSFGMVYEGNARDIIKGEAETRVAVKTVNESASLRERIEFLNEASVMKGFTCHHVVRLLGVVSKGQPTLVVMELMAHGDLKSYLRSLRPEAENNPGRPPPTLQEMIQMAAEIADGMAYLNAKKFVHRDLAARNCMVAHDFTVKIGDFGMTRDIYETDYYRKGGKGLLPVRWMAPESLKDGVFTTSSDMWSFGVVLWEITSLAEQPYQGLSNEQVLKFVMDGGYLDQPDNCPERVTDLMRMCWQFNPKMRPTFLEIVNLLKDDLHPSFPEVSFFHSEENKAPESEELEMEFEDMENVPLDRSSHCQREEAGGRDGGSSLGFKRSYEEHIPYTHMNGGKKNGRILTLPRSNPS

One may read the residual activity as the signal under treatment as a percentage of the control signal.

Insulin-like growth factor 1 receptor (Homo sapiens), sequence (P08069 31-736 limits assumed): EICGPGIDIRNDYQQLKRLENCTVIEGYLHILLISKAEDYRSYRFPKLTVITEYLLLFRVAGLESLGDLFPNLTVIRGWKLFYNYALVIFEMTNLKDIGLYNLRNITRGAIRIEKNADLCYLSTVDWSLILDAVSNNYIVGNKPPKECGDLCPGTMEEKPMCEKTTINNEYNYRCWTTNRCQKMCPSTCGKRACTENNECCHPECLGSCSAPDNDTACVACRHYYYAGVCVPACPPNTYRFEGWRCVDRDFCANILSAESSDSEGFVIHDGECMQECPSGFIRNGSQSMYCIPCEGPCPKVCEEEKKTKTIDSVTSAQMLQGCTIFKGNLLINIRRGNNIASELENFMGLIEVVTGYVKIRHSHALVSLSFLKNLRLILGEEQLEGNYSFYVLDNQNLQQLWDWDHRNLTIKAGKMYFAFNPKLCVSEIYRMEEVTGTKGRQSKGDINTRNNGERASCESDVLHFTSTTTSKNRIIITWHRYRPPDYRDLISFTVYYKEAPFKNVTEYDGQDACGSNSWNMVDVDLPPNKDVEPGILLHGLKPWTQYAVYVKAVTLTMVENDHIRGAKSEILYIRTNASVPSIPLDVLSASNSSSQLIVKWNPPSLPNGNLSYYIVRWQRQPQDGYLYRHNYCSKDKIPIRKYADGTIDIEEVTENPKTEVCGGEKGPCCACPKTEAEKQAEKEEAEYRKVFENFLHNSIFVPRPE
Insulin-like growth factor 1 receptor (Homo sapiens), sequence (P08069 741-1367 limits assumed): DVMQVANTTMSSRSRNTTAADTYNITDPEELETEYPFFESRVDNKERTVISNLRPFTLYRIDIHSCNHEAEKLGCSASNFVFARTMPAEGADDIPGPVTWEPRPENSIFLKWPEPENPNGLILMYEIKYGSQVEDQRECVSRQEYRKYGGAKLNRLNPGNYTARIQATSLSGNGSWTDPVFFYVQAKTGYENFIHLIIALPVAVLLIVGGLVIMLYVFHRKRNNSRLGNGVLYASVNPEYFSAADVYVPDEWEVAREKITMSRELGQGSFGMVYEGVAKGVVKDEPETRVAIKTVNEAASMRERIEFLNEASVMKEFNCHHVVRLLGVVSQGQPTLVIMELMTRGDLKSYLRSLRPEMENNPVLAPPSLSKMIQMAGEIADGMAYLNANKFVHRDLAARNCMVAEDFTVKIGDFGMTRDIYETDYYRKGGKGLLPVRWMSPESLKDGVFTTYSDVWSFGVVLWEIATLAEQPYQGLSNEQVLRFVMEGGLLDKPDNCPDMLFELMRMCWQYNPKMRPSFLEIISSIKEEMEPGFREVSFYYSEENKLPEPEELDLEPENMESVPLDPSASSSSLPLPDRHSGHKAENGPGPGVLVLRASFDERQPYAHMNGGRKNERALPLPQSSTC

With `NC(=O)c1ccc2[nH]c(-c3ccc(Oc4ccc(Cl)cc4)cc3)nc2c1`, the residual activity in assay [1] was determined as 60%; in assay [2], 84%; in assay [3], 85%; in assay [4], 89%; in assay [5], 85%; in assay [6], 123%. Besides, the residual activity in [7] was found to be 137%; in assay [8] it was 108%; in [9] it was 106%; in [10], 102%.

These data come from ChEMBL document CHEMBL2218924, “A broad activity screen in support of a chemogenomic map for kinase signalling research and drug discovery” (Biochem J, 2013).
